The campaign covered roughly 2,300 compounds. About 350 (15%) were called active. The rule behind the calls is not given here. Not all results are given here. A call without a number means that no potency is given here. Potency and affinity values are given separately.
Assay: HepG2 cell cytotoxicity, dose response, cytotoxicity control for non-replicating M. tuberculosis project (AID 489018);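 note: HepG2 human liver cells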
Details: series mostly up to 20 µM

Row | Structure (SMILES) | outcome
1 | O=C1N/C(=N\c2ccccn2)SC1Cc1ccc(Cl)cc1 (stereo unspecified) | inactive
2 | COc1cc(/C=C/c2ccc3c([N+](=O)[O-])cccc3n2)ccc1OCC(=O)O | inactive
3 | CCCOc1ccc(-c2nc(C#N)c(NCCCn3ccnc3)o2)cc1 | inactive
4 | O=C(CCSc1nnc(-c2ccccc2)o1)N1CCOCC1 | inactive
5 | Cc1onc(-c2ccccc2)c1C(=O)O/N=C(\N)c1ccc([N+](=O)[O-])o1 | inactive
6 | O=C(COC(=O)c1ccc(Br)o1)NCCCc1ccccc1 | inactive
7 | Oc1ccccc1Nc1nc(NCC2CCCO2)c2ccccc2n1 (stereo unspecified) | inactive
8 | O=C(c1ccc([N+](=O)[O-])s1)N1CCN(c2cccc(Cl)c2)CC1 | inactive
9 | O=c1oc(-c2cccs2)nc2c1cnn2-c1ccccc1 | inactive
10 | Cc1ccc(-c2nn(-c3ccccc3)cc2/C=N/NC(=O)c2ccncc2)o1 | inactive
11 | NC(N)=N/N=C/c1cn(-c2ccccc2)nc1-c1cccs1 | inactive
12 | O=C(N/N=C/c1cccc2nccnc12)c1ccncc1 | inactive
13 | CC(C)(C)Sc1ccc2nc3c(n2c1)CCCC3 | inactive
14 | CCOC(=O)C(Nc1ccc2ccccc2c1)C(=O)OCC | inactive
15 | CC1Cc2ccccc2N1C(=O)COC(=O)c1ccc(Cl)nc1 (stereo unspecified) | inactive
16 | O=C(CNC(=O)c1cccc(F)c1)N/N=C/c1ccc([N+](=O)[O-])s1 | inactive
17 | CC(C)(C)OC(=O)N/N=C\c1ccc([N+](=O)[O-])s1 | inactive
18 | Cc1ccc(C(=O)N/N=C/c2ccc([N+](=O)[O-])s2)cc1 | inactive
19 | COC(=O)N/N=C/c1ccc([N+](=O)[O-])s1 | inactive
20 | CCOC(=O)N/N=C\c1ccc([N+](=O)[O-])s1 | inactive
21 | O=C(N/N=C/c1ccc([N+](=O)[O-])s1)c1cccc(Br)c1 | inactive
22 | O=C(N/N=C/c1ccc([N+](=O)[O-])s1)c1ccncc1 | inactive
23 | O=C(N/N=C/c1ccc([N+](=O)[O-])s1)c1ccccc1 | inactive
24 | Oc1oc(-c2ccco2)nc1C=Nc1cccc(Cl)c1 | inactive

Row | Structure (SMILES) | outcome
25 | CCCCOC(=O)C1CCCC(C(=O)OCCCC)N1 (stereo unspecified) | inactive
26 | COC(=O)COc1ccc(S(=O)(=O)N2CCCCCC2)cc1 | inactive
27 | O=C(CNC(=O)c1ccco1)OCc1ccc(C(=O)Oc2ccccc2)cc1 | inactive
28 | Cn1c(-c2cccc([N+](=O)[O-])c2)cnc1NCc1cccc(F)c1 | inactive
29 | Cc1ccc(C)c(-c2csc(NC(=O)c3cnccn3)n2)c1 | inactive
30 | O=C(Nc1nnc(-c2ccccn2)o1)c1cccc(Cl)c1 | inactive
31 | COCCOC(=O)c1c(C)oc2ccc(OC(=O)c3ccco3)cc12 | inactive
32 | O=C(Nc1nnc(-c2ccc(Br)cc2)o1)C1=COCCO1 | inactive
33 | O=C(c1ccc(-c2ccc([N+](=O)[O-])cc2)o1)N1CCCCCCC1 | inactive
34 | FC(F)(F)c1nnc2ccc(Cl)nn12 | inactive
35 | Cc1cc(N/N=C/c2ccccc2O)c2ccccc2n1 | inactive
36 | COc1ccc(/C=N/Nc2cc(C)nc(-n3nc(C)cc3C)n2)cc1 | inactive
37 | COc1ccc2nc(/N=C(\N)NC(=O)C(C)(C)C)nc(C)c2c1 | inactive
38 | COc1ccc(Nc2ccccc2N)cc1 | inactive
39 | COc1cc(/C=N/Nc2cccc3cccnc23)cc(OC)c1O | inactive
40 | Cc1nnc(N/N=C/c2ccc(Br)cc2)n1N | inactive
41 | O=C(c1ccccc1)c1nc[nH]c1C(=O)Nc1ccccc1 | inactive
42 | COC(=O)C(O)(c1ccc(NC(=S)NC(=O)c2ccccc2)cc1)C(F)(F)F (stereo unspecified) | inactive
43 | O=C(N=Nc1c(O)[nH]c2ccc(Br)cc12)c1ccccc1-n1cccc1 | inactive
44 | O=C(Oc1ccccc1)c1ccc(NC(=O)c2ccco2)cc1 | inactive
45 | O=C1NC(=O)C(=Cc2ccc(Oc3ccc([N+](=O)[O-])cc3)cc2)C(=O)N1 | inactive
46 | c1ccc2sc(SCc3ccc(-c4nnco4)cc3)nc2c1 | inactive
47 | CCCCNC(=O)Nc1nnc(-c2ccc(Cl)cc2)o1 | inactive
48 | CC(NC(=O)c1cc([N+](=O)[O-])cc([N+](=O)[O-])c1)c1ccc(-n2ccnc2)cc1 (stereo unspecified) | inactive

Row | Structure (SMILES) | outcome
49 | Cc1cccc(OCCN2CSC(=S)N(C)C2)c1 | inactive
50 | COC(=O)C1CC(=O)N(c2ccc(OCc3ccccc3Cl)cc2)C1 (stereo unspecified) | inactive
51 | COc1cc(CNC2CCCC2)cc(Cl)c1OCc1ccc(F)cc1 | inactive
52 | Clc1ccc(OCCCNCc2ccccc2)c2ccccc12 | inactive
53 | Clc1cccc(CNCCNCc2cccc(Cl)c2)c1 | inactive
54 | COc1cc(CNCCc2ccccc2)cc(Br)c1OCC(=O)Nc1ccccc1C | inactive
55 | Clc1ccc(Cl)c(OCCCCNCc2ccccc2)c1 | inactive
56 | N#C/C(N=Nc1ccccc1O)=N\Nc1ccccc1O | inactive
57 | O=C(OCC#CCSc1nc2ccccc2o1)c1ccco1 | inactive
58 | O=C(CCNc1ccc(Cl)cc1)c1cccs1 | inactive
59 | O=C(N/N=C/c1ccccn1)c1cccc(S(=O)(=O)Nc2ccccc2Cl)c1 | inactive
60 | CC(=O)Nc1nc2ccccc2n1CCOc1ccccc1Cl | inactive
61 | COc1cccc2cc(-c3nc4ccccc4o3)c(=O)oc12 | inactive
62 | NC(=O)c1ccc(N=Cc2ccc([N+](=O)[O-])s2)cc1 | inactive
63 | CCC(C)(C)c1ccc(OCC(=O)Nc2ccncc2)cc1 | inactive
64 | Cc1nnc(N/N=C/c2ccc(-c3ccc(Br)cc3)o2)n1N | inactive
65 | O=C(Nc1nnc(-c2ccc(Cl)cc2)o1)c1nc2ccccc2s1 | inactive
66 | Cc1ccc2nc(CCc3nc4ccc(C)cc4[nH]3)[nH]c2c1 | inactive
67 | O=C(CCNc1ccc(Cl)c(C(F)(F)F)c1)c1ccco1 | inactive
68 | COc1cccc(-c2cc3nc4c(c(NCC(C)(C)CN(C)C)n3n2)CCCC4)c1 | inactive
69 | CN(C)CCNc1c2c(c(C#N)c3nc4ccccc4n13)CCCC2 | inactive
70 | CSc1ccc(CNc2ncc(-c3cccc([N+](=O)[O-])c3)n2C)cc1 | inactive
71 | CCCCCCCC(=O)NNC(=O)c1ccc(F)cc1 | inactive
72 | CCCCCCCC(=O)N/N=C(/C)c1c(O)cc(C)oc1=O | inactive

Row | Structure (SMILES) | outcome
73 | O=C(OCc1c(Cl)cccc1Cl)c1ccccn1 | inactive
74 | COC(=O)COc1cccc(NC(=O)COc2ccccc2)c1 | inactive
75 | O=C(N/N=C/C(Br)=C/c1ccccc1)c1cnccn1 | inactive
76 | O=C(N/N=C/C(Br)=C/c1ccccc1)c1ccncc1 | inactive
77 | COc1ccc(NC(=O)CCCN2C(=O)/C(=C\c3ccco3)SC2=S)cc1 | inactive
78 | O=c1[nH]c(=O)n(Cc2ccccc2Cl)c(O)c1/C=C1/C=CC=N1 | inactive
79 | c1ccc(Nc2nc(Nc3ccccc3)nc(N3CCNCC3)n2)cc1 | inactive
80 | COc1ccc(CCOC(=O)c2ccc(N)c([N+](=O)[O-])c2)cc1 | inactive
81 | Cc1ccccc1NC(=O)c1nc[nH]c1C(=O)NCc1ccccc1 | inactive
82 | O=C(COC(=O)CCc1c[nH]c2ccccc12)Nc1cc([N+](=O)[O-])ccc1Cl | inactive
83 | C[C@H](NC(=O)c1[nH]cnc1C(=O)Nc1ccccc1)C(=O)OC(C)(C)C | inactive
84 | O=c1c2c(nc3c(-c4ccccc4)c[nH]n13)CCCC2 | inactive
85 | Cc1ccc(-c2noc(CCCC(=O)Nc3cccnc3)n2)cc1 | inactive
86 | CCCCNC(=O)COC(=O)c1cc(F)c(F)cc1Cl | inactive
87 | O=C(/C=C/Nc1ccccc1O)c1ccco1 | inactive
88 | O=C(CCNc1ccc(F)cc1)c1ccco1 | inactive
89 | COc1ccc(C(=O)COC(=O)c2ccccc2O)c(OC)c1 | inactive
90 | CCCS(=O)(=O)c1nnnn1-c1cccc(OC)c1 | inactive
91 | CCOC(=O)Cn1cc(C#N)c2cccc(CC)c21 | inactive
92 | CCn1c(NC(=O)c2ccccc2)nc2ccccc21 | inactive
93 | CCOC(=O)C(C)Oc1ccc(OCc2ccccc2)cc1 (stereo unspecified) | inactive
94 | CCOC(=O)COc1ccc2c(c1)c(C(C)=O)c(C)n2Cc1ccccc1 | inactive
95 | CC(C)(C)NC(=O)c1ccc(NC(=O)c2ccccc2-c2ccccc2C(=O)O)cc1 | inactive
96 | CSc1ccc(N=Nc2c(C)[nH]n(C)c2=O)cc1 | inactive

Row | Structure (SMILES) | outcome
97 | Nc1nc2ccccc2n1CCOc1ccccc1Cl | inactive
98 | C/C(=N\NC(=O)c1ccccc1)c1nc2ccccc2n1C | inactive
99 | C/C(=N\NC(=O)c1ccc([N+](=O)[O-])c(C)c1)c1ccccc1Cl | inactive
100 | Cc1ccc(N2NC(=O)/C(=C/C=C/c3ccco3)C2=O)cc1C | inactive
101 | c1ccc(CSc2ccc(-c3ccccn3)nn2)cc1 | inactive
102 | COC(=O)/C(=C1/Oc2cc(C)oc(=O)c2S1)C(F)(F)F | inactive
103 | O=C(Nc1nc2c(Cl)cccc2s1)c1ccc([N+](=O)[O-])o1 | inactive
104 | O=C(Nc1ccc(S(=O)(=O)N2CCOCC2)cc1)c1ccc([N+](=O)[O-])o1 | inactive
105 | Cc1ccc(-n2nnnc2CNC(=O)c2ccc([N+](=O)[O-])o2)cc1C | inactive
106 | O=C(Nc1cccc(Cl)c1N1CCCC1)c1ccc([N+](=O)[O-])o1 | inactive
107 | O=C(Nc1ccc(Cc2ccncc2)cc1)c1ccc([N+](=O)[O-])o1 | inactive
108 | Cc1ccc(C)c(-c2nnc(NC(=O)c3ccc([N+](=O)[O-])o3)o2)c1 | inactive
109 | O=C(Nc1cccc(S(=O)(=O)N2CCCCC2)c1)c1ccc([N+](=O)[O-])o1 | inactive
110 | O=C(Nc1ccccc1N1CCN(C(=O)c2ccc(Cl)cc2)CC1)c1ccc([N+](=O)[O-])o1 | inactive
111 | CCNC(=O)COC(=O)c1ccc(-c2nc3ccccc3s2)s1 | inactive
112 | O=C(CCN1CCN(C/C=C/c2ccccc2)CC1)Nc1ccc(Cl)cc1 | inactive
113 | O=C(COc1ccc(F)cc1)N/N=C/c1cccc2cccnc12 | inactive
114 | CCCn1nnnc1NC(=O)c1ccc2ccccc2c1 | inactive
115 | COCCn1c(C)cc(C(=O)COC(=O)c2ccc([N+](=O)[O-])o2)c1C | inactive
116 | CC(=O)Oc1c(-c2ccc(Br)o2)oc2ccccc2c1=O | inactive
